# The whole screen tested about 290,000 compounds, of which about 3,000 (1%) were called active. No stated cut-off is given here; in the data, active means inhibition mostly above about 36% (no sharp cut-off); inactive means mostly below about 34%. Only a selection was taken, and actives are over-represented in it overall.
# Test: inhibition of NOD1-driven NF-kB reporter – cell-based, luminescence, uHTS, primary screen (AID 1578);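 further: HEK-293T reporter cells stimulated with the NOD1 agonist gamma-tri-DAP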
# Settings: NOD1-driven NF-kB luciferase reporter cells, at 4 µM, stronger effect = higher value
row,SMILES,inhibition
1,Cc1cc(NC(=O)CSc2cn(CCNC(=O)c3ccc(Cl)cc3)c3ccccc23)no1,75.9% (active)
2,COc1ccc2cc(/C=C3\SC(=S)NC3=O)c(N3CCOCC3)nc2c1,71.4% (active)
3,Cc1cc(Cl)cc(Cl)c1OCC(=O)NCc1ccco1,20.4% (inactive)
4,COC(=O)Cc1c(C)c2ccc(OC3CCCCC3=O)c(C)c2oc1=O (stereo not drawn),-8.8% (inactive)
5,COc1ccc(CCNC(=O)CSc2nc3c(c(=O)n(C)c(=O)n3C)n2C)cc1OC,-28.4% (inactive)
6,Cc1csc(NC(=O)c2ccc(=O)[nH]c2)n1,-4.6% (inactive)
7,CC(=O)Nc1c(C(=O)O)oc2ccc(Cl)cc12,2.5% (inactive)
8,Cc1nc(-c2cccc(NC(=O)c3ccco3)c2)cs1,-30.5% (inactive)
9,Cc1cccc(C(=O)NC(=S)NCc2cccnc2)c1,-31.1% (inactive)
10,CCOc1ccc(NC(=O)CN(C)C(=O)CSC(C)C(=O)Nc2cc(C)on2)cc1OCC (stereo not drawn),44.5% (active)
11,CC(=O)N(C)c1cccc(-c2ccc3nnc(C)n3n2)c1,-5.9% (inactive)
12,Cc1cccc(C)c1-n1nnnc1S(=O)(=O)Cc1ccccc1Cl,-16.2% (inactive)
13,O=C(C#Cc1ccccc1)c1ccco1,72.9% (active)
14,CN(NS(=O)(=O)c1ccc(Cl)cc1)c1nc(C(F)(F)F)nc2ccccc12,26% (inactive)
15,COc1ccc(N2C(=O)c3ccc(C(=O)Nc4cc(OC)ccc4OC)cc3C2=O)cc1,-3.6% (inactive)
16,C=C1CC2C=C(NC(C)=O)CC(C1)C2 (stereo not drawn),-6.6% (inactive)
17,CC(C)Oc1ccc(Cc2n[nH]c(=S)n2Cc2ccccc2)cc1Cl,-44.3% (inactive)
18,CCN(CC)c1ccc(C(=O)n2cnc3ccccc32)cc1,38.7% (active)
19,Cc1cc(C)cc(C(=O)NCC(=O)NCc2ccc(S(N)(=O)=O)cc2)c1,-5.1% (inactive)
20,c1ccc(C2=NNC(=NC3CC3)SC2)cc1,59.6% (inactive)
21,O=C(CNS(=O)(=O)c1ccc(Br)cc1)Nc1ccc2c(c1)OCCO2,-27.7% (inactive)
22,CC(C)CC(NC(=O)C1CCC(C)CC1)C(=O)N1CCN(c2ccccn2)CC1 (stereo not drawn),0.1% (inactive)
23,CN(Cc1nccn1C)C(=O)c1cc(COc2ccc3ncccc3c2)on1,-6.6% (inactive)
24,O=C(NCCNC(=O)c1ccccc1)c1ccccc1,-9.5% (inactive)

row,SMILES,inhibition
1,CCOC(=O)c1cnc2ccc(OC)cc2c1NCc1ccccc1,3.2% (inactive)
2,COc1ccc2nc(C)cc(N3CC(C)OC(C)C3)c2c1 (stereo not drawn),8.1% (inactive)
3,O=C(Cc1ccccc1)Nc1cc2c(cc1Cl)OCCCO2,-59.9% (inactive)
4,CCNC(=O)C1CCCc2c1[nH]c1ccc(Cl)cc21 (stereo not drawn),-25.3% (inactive)
5,CCC(=O)Nc1nc2ccccc2n1Cc1ccccc1,23.4% (inactive)
6,COC(=O)c1cc(N=Nc2sc(N)nc2C)cc(C(=O)OC)c1,-4.7% (inactive)
7,Cc1sc(NC(=O)Nc2ccccc2)c(C(N)=O)c1C,-40.3% (inactive)
8,Cc1cc(Br)c(S(=O)(=O)NCc2ccncc2)cc1C,26% (inactive)
9,CN(C)c1ccc(Nc2ncnc3ccc(Br)cc23)cc1,53.8% (inactive)
10,COC(=O)c1ccc(COc2ccc(/C=C/C(=O)c3ccc(OC)c(CSCC(=O)O)c3)cc2OC)cc1,49.5% (active)
11,Cc1cccc(NC(=S)Nc2ccccn2)c1,-0.2% (inactive)
12,CCn1cc(C(=O)O)c(=O)c2cc(F)c(N3CCN(C(=S)NC(=O)c4ccccc4Br)CC3)cc21,-0.8% (inactive)
13,COc1ccc(-c2csc3nc(-c4cccnc4)nc(N4CCC(C(N)=O)CC4)c23)cc1OC,23.4% (inactive)
14,Cc1ccc(C2N(c3cccc(Cl)c3)C(=O)N3CCCN23)cc1 (stereo not drawn),4.2% (inactive)
15,COc1ccc2c(C)nc(Nc3nc(C)c(C)c(=O)[nH]3)nc2c1,80.7% (active)
16,Cc1ccc2nc(-c3ccccc3)cn2c1,18% (inactive)
17,O=C1Nc2cccnc2N(C(=O)CCl)c2ccccc21,50.5% (active)
18,COc1ccc(CNc2cccc3[nH]c(C(F)(F)F)nc23)cc1OC,-14.9% (inactive)
19,COc1ccccc1NC(=O)C(CCS(C)(=O)=O)N1C(=O)c2ccccc2C1=O (stereo not drawn),-3.2% (inactive)
20,O=C(O)CSc1ncnc2sc(-c3ccccc3)cc12,-16.7% (inactive)
21,CNC(=O)c1ccc(-c2ccccc2)s1,-12.7% (inactive)
22,CCOC(=O)c1cnc2ccc(C)cc2c1Nc1ccc(N2CCOCC2)cc1,-17.2% (inactive)
23,Nc1ccc(Nc2ccccc2N)cc1,2.7% (inactive)
24,CCOc1ccc(NC(=O)CS(=O)CC(=O)N(CC(=O)NC(C)(C)C)C2CCCC2)cc1 (stereo not drawn),-23.1% (inactive)

row,SMILES,inhibition
1,Cc1ccc(C(=O)Nc2ccc(Br)c(C(F)(F)F)c2)cc1,-51.3% (inactive)
2,COc1ccc(C(=O)NC(=S)NNC(=O)[C@H]2C[C@@H]2c2ccccc2)cc1OC,-2.6% (inactive)
3,CC1(C)CC(=O)C(Sc2ccc(Br)cc2)=C(O)C1,-57.7% (inactive)
4,CCCCOCCCNC(=O)C1c2ccccc2Oc2ccccc21,-0.9% (inactive)
5,COc1cc(C=C(c2nc3ccccc3s2)c2nc3ccccc3s2)ccc1O,7.4% (inactive)
6,O=C(N/N=C/c1ccoc1)c1ccccc1,20.3% (inactive)
7,CC(=O)Nc1ccc(N=Cc2c(O)ccc3ccccc23)cc1,-20% (inactive)
8,Oc1ccccc1/C=N/NC(=S)NC1CC2C=CC1C2 (stereo not drawn),-1.4% (inactive)
9,O=C(CCCc1ccccc1)NCCCc1ccccc1,-23.7% (inactive)
10,COc1cc(COc2ccc3c(C)c(CCC(=O)O)c(=O)oc3c2)cc(OC)c1OC,-4.2% (inactive)
11,O=C(NCCc1ccccc1)C1(S(=O)(=O)c2ccc(Cl)cc2)CC1,7.4% (inactive)
12,COC(=O)c1c(NC(=O)c2cccs2)sc2c1CCC(C)C2 (stereo not drawn),-32.6% (inactive)
13,O=c1c2sc3nc(N4CCOCC4)c4c(c3c2ncn1CCc1ccccc1)CCCC4,45.8% (inactive)
14,CCOc1ccc(NC(=S)Nc2ccc(F)cc2)cc1,2.3% (inactive)
15,COc1ccc(CCNC(=O)c2cc(C)oc2C)cc1,-16% (inactive)
16,C=CCn1c(C)cc(C2=NNC(=NCc3ccccc3)SC2)c1C,-61.6% (inactive)
17,O=C(Nc1ccc([N+](=O)[O-])cc1)C(=O)Nc1cccc(C(=O)O)c1,79.5% (active)
18,Cc1cc(=O)oc(C)c1C(=O)NNC(=O)C1(C)CC1Br (stereo not drawn),-8.9% (inactive)
19,O=CNCc1nc2ccccc2n1CCCc1ccccc1,-1.8% (inactive)
20,Cc1ccc(-n2[nH]c(=O)c(-c3ccccn3)c2C)cc1,65.1% (active)
21,Cn1c(N)c(C(=O)CCl)c(=O)n(Cc2ccccc2)c1=O,43.7% (inactive)
22,CCC(C)(C)NC(=O)c1cc(S(=O)(=O)N2CCc3ccccc32)cn1C,14.8% (inactive)
23,CCOC(=O)c1ccc(NC(=O)Cn2cnc3cc(C)c(C)cc32)cc1,33% (active)
24,CCn1c(Cc2ccccc2)nnc1SCC(=O)Nc1cc(C)on1,5% (inactive)

row,SMILES,inhibition
1,CCN(CC)CCCNC(=O)C1c2ccccc2C(=O)N(CCOC)C1c1ccc(F)cc1 (stereo not drawn),-40.8% (inactive)
2,CC(=O)c1c(C)[nH]c(C(=O)OCC(=O)Nc2ccc([N+](=O)[O-])cc2Cl)c1C,-9% (inactive)
3,CC(Sc1nc(-c2ccccc2)cc(C(F)(F)F)n1)C(=O)N1CCC(C(N)=O)CC1 (stereo not drawn),62.8% (active)
4,CCOC(=O)C1CCN(CC(O)COCc2ccccc2)CC1 (stereo not drawn),34.7% (active)
5,CC(C)(C)NC(=O)N1CCCN(c2ccc(C(F)(F)F)cn2)CC1,-7.3% (inactive)
6,Cc1ccc(C(=O)/C=C/c2cc(Br)cc(Br)c2O)o1,89.5% (active)
7,Cc1ccc(NC(=O)CCc2nc3ccccc3s2)c(O)c1,43% (active)
8,O=C(NC(=S)Nc1ccc2[nH]c(=O)[nH]c2c1)c1cc(Br)ccc1Cl,47.4% (active)
9,Cc1nc2sc3c(NCc4ccco4)ncnc3c2c2c1COC(C)(C)C2,20.3% (inactive)
10,O=C(CCl)Nc1ccccc1Sc1ccccc1,21.3% (inactive)
11,NNC(=O)c1cc(Cl)ccc1Cl,-38.8% (inactive)
12,CC(C)C1Nc2ccc(C(=O)NC3CCCCC3)cc2NC1=O (stereo not drawn),-43.7% (inactive)
13,CCOC(=O)c1c(C)[nH]c(C(=O)OC/C(O)=C(\C#N)c2nc3ccccc3[nH]2)c1C,-26.6% (inactive)
14,O=C(Cn1nnc2ccccc21)N/N=C\c1cccs1,-35.5% (inactive)
15,Fc1c(F)c(F)c(N/N=C/c2c[nH]c3ccccc23)c(F)c1F,87.4% (active)
16,O=C(CCNC(=O)N1CCn2c1nc1ccccc12)NCc1ccc(Cl)cc1,-26.9% (inactive)
17,Cc1ccc2sc(NNC(=O)c3cc(-c4cccs4)nc4ccccc34)nc2c1C,-36.7% (inactive)
18,COc1cccc(NC(=O)Cn2nc(Cc3cccnc3)c3ccccc3c2=O)c1,-18.3% (inactive)
19,Cc1nc2c(ccc3nc(NC(=O)C4CC4)sc32)s1,69% (active)
20,CCn1ncc([N+](=O)[O-])c1C(=O)n1nc(C)cc1C,-22.7% (inactive)
21,Cc1ccc(S(=O)(=O)N[C@@H](Cc2ccccc2)C(=O)CCl)cc1,87.7% (active)
